Measured values published in the supplement of paper PMC4466140.

Target: CaNbp2
Test: SPOT peptide array binding signal intensity (averaged, normalized) (arbitrary units (background-subtracted, floor 0; scale differs between SH3 domains)); higher = stronger binding of the SH3 domain to the peptide
Method in brief: (§1)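 Peptides were synthetic 15-mers on cellulose membranes, with every cysteine replaced by serine. They were incubated overnight at 4°C with GST-SH3 domains from four yeast species at 10 μg/ml in TBS-based blocking buffer. Binding signal, the replicate-averaged normalized and background-subtracted spot intensity, is in arbitrary units that differ between domains.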

| Binder | SPOT peptide array binding signal intensity |
| --- | --- |
| AGKRRLPLVRFKASD | 384 |

Target: CaRvs167
Test: as above
Method in brief: as §1

| Binder | SPOT peptide array binding signal intensity |
| --- | --- |
| AGKRRLPLVRFKASD | 51.3 |

Target: CaRvs167-3
Test: as above
Method in brief: as §1

| Binder | SPOT peptide array binding signal intensity |
| --- | --- |
| AGKRRLPLVRFKASD | 226 |

Target: CaSho1
Test: as above
Method in brief: as §1

| Binder | SPOT peptide array binding signal intensity |
| --- | --- |
| AGKRRLPLVRFKASD | 613 |

Target: CaSla1-D1-D2
Test: as above
Method in brief: as §1

| Binder | SPOT peptide array binding signal intensity |
| --- | --- |
| AGKRRLPLVRFKASD | 162 |

Target: CaSla1-D3
Test: as above
Method in brief: as §1

| Binder | SPOT peptide array binding signal intensity |
| --- | --- |
| AGKRRLPLVRFKASD | 114 |

Target: ScAbp1
Test: as above
Method in brief: as §1

| Binder | SPOT peptide array binding signal intensity |
| --- | --- |
| AGKRRLPLVRFKASD | 146 |

Target: ScBbc1
Test: as above
Method in brief: as §1

| Binder | SPOT peptide array binding signal intensity |
| --- | --- |
| AGKRRLPLVRFKASD | 30.8 |

Target: ScBem1-D1
Test: as above
Method in brief: as §1

| Binder | SPOT peptide array binding signal intensity |
| --- | --- |
| AGKRRLPLVRFKASD | 68.5 |

Target: ScBzz1-D1
Test: as above
Method in brief: as §1

| Binder | SPOT peptide array binding signal intensity |
| --- | --- |
| AGKRRLPLVRFKASD | 24 |

Target: ScBzz1-D2
Test: as above
Method in brief: as §1

| Binder | SPOT peptide array binding signal intensity |
| --- | --- |
| AGKRRLPLVRFKASD | 44 |

Target: ScCyk3
Test: as above
Method in brief: as §1

| Binder | SPOT peptide array binding signal intensity |
| --- | --- |
| AGKRRLPLVRFKASD | 71 |

Target: ScFus1
Test: as above
Method in brief: as §1

| Binder | SPOT peptide array binding signal intensity |
| --- | --- |
| AGKRRLPLVRFKASD | 584 |

Target: ScHof1
Test: as above
Method in brief: as §1

| Binder | SPOT peptide array binding signal intensity |
| --- | --- |
| AGKRRLPLVRFKASD | 5.5 |

Target: ScHse1
Test: as above
Method in brief: as §1

| Binder | SPOT peptide array binding signal intensity |
| --- | --- |
| AGKRRLPLVRFKASD | 2480 |

Target: ScLsb1
Test: as above
Method in brief: as §1

| Binder | SPOT peptide array binding signal intensity |
| --- | --- |
| AGKRRLPLVRFKASD | 4.5 |

Target: ScLsb2
Test: as above
Method in brief: as §1

| Binder | SPOT peptide array binding signal intensity |
| --- | --- |
| AGKRRLPLVRFKASD | 6.5 |

Target: ScLsb3
Test: as above
Method in brief: as §1

| Binder | SPOT peptide array binding signal intensity |
| --- | --- |
| AGKRRLPLVRFKASD | 478 |

Target: ScLsb4
Test: as above
Method in brief: as §1

| Binder | SPOT peptide array binding signal intensity |
| --- | --- |
| AGKRRLPLVRFKASD | 25.5 |

Target: ScMyo3
Test: as above
Method in brief: as §1

| Binder | SPOT peptide array binding signal intensity |
| --- | --- |
| AGKRRLPLVRFKASD | 5 |

Target: ScMyo5
Test: as above
Method in brief: as §1

| Binder | SPOT peptide array binding signal intensity |
| --- | --- |
| AGKRRLPLVRFKASD | 3 |

Target: ScNbp2
Test: as above
Method in brief: as §1

| Binder | SPOT peptide array binding signal intensity |
| --- | --- |
| AGKRRLPLVRFKASD | 626 |
